# Among all 5,500 compounds or so, about 2,000 (36%) were called active. Roughly 18% stayed inconclusive and do not appear here. Some of the results follow. Unmarked numbers belong to inactive results. Rule as the data show it: active = normalized growth mostly below about 0.91 (no sharp cut-off); inconclusive = no clear call, values can overlap the other calls; inactive = mostly above about 0.92.
# Test: chemical genetic growth profiling, strain panel (AID 1159580);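 also: tested at 20 µM; growth read once vehicle control cultures reached saturation at 30 °C; 1 = growth at the plate median or of vehicle wells; lower values mean less growth of the strain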
# Settings: S. cerevisiae deletion strains, growth OD
# [1] = locus YAL021C, strain ccr4, stronger effect = lower value
# [2] = locus YAL026C, strain drs2, stronger effect = lower value
# [3] = locus YAL030W, strain snc1, stronger effect = lower value
# [4] = locus YBL061C, strain skt5, stronger effect = lower value
# [5] = locus YBR009C, strain hhf1, stronger effect = lower value
# [6] = locus YBR023C, strain chs3, stronger effect = lower value
# [7] = locus YBR171W, strain sec66, stronger effect = lower value
# [8] = locus YBR231C, strain swc5, stronger effect = lower value
# [9] = locus YBR279W, strain paf1, stronger effect = lower value
# [10] = locus YCL011C, strain gbp2, stronger effect = lower value
# [11] = locus YCL016C, strain dcc1, stronger effect = lower value
# [12] = locus YCL061C, strain MRC1, stronger effect = lower value
# [13] = locus YCL069W, strain vba3, stronger effect = lower value
# [14] = locus YCR088W, strain abp1, stronger effect = lower value
# [15] = locus YDL005C, strain med2, stronger effect = lower value
# [16] = locus YDL040C, strain nat1, stronger effect = lower value
# [17] = locus YDR001C, strain nth1, stronger effect = lower value
# [18] = locus YDR069C, strain doa4, stronger effect = lower value
# [19] = locus YDR137W, strain rgp1, stronger effect = lower value
# [20] = locus YDR159W, strain sac3, stronger effect = lower value
# [21] = locus YDR297W, strain sur2, stronger effect = lower value
# [22] = locus YDR334W, strain swr1, stronger effect = lower value
# [23] = locus YDR335W, strain msn5, stronger effect = lower value
# [24] = locus YDR392W, strain spt3, stronger effect = lower value
# [25] = locus YEL003W, strain gim4, stronger effect = lower value
# [26] = locus YEL037C, strain rad23, stronger effect = lower value
# [27] = locus YEL061C, strain CIN8 (second series), stronger effect = lower value
# [28] = locus YER015W, strain faa2, stronger effect = lower value
# [29] = locus YER016W, strain bim1, stronger effect = lower value
# [30] = locus YER111C, strain swi4, stronger effect = lower value
# [31] = locus YER155C, strain BEM2 (second series), stronger effect = lower value
# [32] = locus YFR010W, strain ubp6, stronger effect = lower value
# [33] = locus YGL167C, strain pmr1, stronger effect = lower value
# [34] = locus YGL173C, strain kem1, stronger effect = lower value
# [35] = locus YGL227W, strain vid30, stronger effect = lower value
# [36] = locus YGL240W, strain doc1, stronger effect = lower value
# [37] = locus YGL253W, strain hxk2, stronger effect = lower value
# [38] = locus YHR013C, strain ard1, stronger effect = lower value
# [39] = locus YHR027C, strain rpn1, stronger effect = lower value
# [40] = locus YHR030C, strain SLT2, stronger effect = lower value
# [41] = locus YHR079C, strain IRE1, stronger effect = lower value
# [42] = locus YHR142W, strain chs7, stronger effect = lower value
# [43] = locus YJL092W, strain hpr5, stronger effect = lower value
# [44] = locus YJL095W, strain BCK1 (second series), stronger effect = lower value
# [45] = locus YJL095W, strain BCK1, stronger effect = lower value
# [46] = locus YJL115W, strain asf1, stronger effect = lower value
# [47] = locus YJL129C, strain trk1, stronger effect = lower value
# [48] = locus YJL154C, strain vps35, stronger effect = lower value
# [49] = locus YJL164C, strain tpk1, stronger effect = lower value
# [50] = locus YJL166W, strain qcr8, stronger effect = lower value
# [51] = locus YJL187C, strain SWE1, stronger effect = lower value
# [52] = locus YJR066W, strain TOR1, stronger effect = lower value
# [53] = locus YKL160W, strain elf1, stronger effect = lower value
# [54] = locus YKR026C, strain gcn3, stronger effect = lower value
# [55] = locus YKR091W, strain srl3, stronger effect = lower value
# [56] = locus YLL001W, strain dnm1, stronger effect = lower value
# [57] = locus YLL026W, stronger effect = lower value
# [58] = locus YLL041C, strain sdh2, stronger effect = lower value
# [59] = locus YLR027C, strain aat2, stronger effect = lower value
# [60] = locus YLR113W, strain HOG1, stronger effect = lower value
# [61] = locus YLR221C, strain rsa3, stronger effect = lower value
# [62] = locus YLR258W, strain gsy2, stronger effect = lower value
# [63] = locus YLR262C, strain YPT6 (second series), stronger effect = lower value
# [64] = locus YLR320W, strain mms22, stronger effect = lower value
# [65] = locus YLR342W, strain FKS1, stronger effect = lower value
# [66] = locus YLR357W, strain rsc2, stronger effect = lower value
# [67] = locus YLR370C, strain arc18, stronger effect = lower value
# [68] = locus YLR384C, strain iki3, stronger effect = lower value
# [69] = locus YML120C, strain ndi1, stronger effect = lower value
# [70] = locus YMR058W, strain fet3, stronger effect = lower value
# [71] = locus YMR125W, strain sto1, stronger effect = lower value
# [72] = locus YMR129W, stronger effect = lower value
# [73] = locus YMR205C, strain PFK2, stronger effect = lower value
# [74] = locus YMR231W, strain pep5, stronger effect = lower value
# [75] = locus YNL071W, strain lat1, stronger effect = lower value
# [76] = locus YNL183C, strain NPR1, stronger effect = lower value
# [77] = locus YNL209W, strain ssb2, stronger effect = lower value
# [78] = locus YNL248C, strain rpa49, stronger effect = lower value
# [79] = locus YNL322C, strain KRE1 (second series), stronger effect = lower value
# [80] = locus YNR049C, strain mso1, stronger effect = lower value
# [81] = locus YOR001W, strain rrp6, stronger effect = lower value
# [82] = locus YOR070C, strain gyp1, stronger effect = lower value
# [83] = locus YOR080W, strain dia2, stronger effect = lower value
# [84] = locus YOR083W, strain WHI5, stronger effect = lower value
# [85] = locus YOR106W, strain vam3, stronger effect = lower value
# [86] = locus YOR231W, strain MKK1, stronger effect = lower value
# [87] = locus YOR265W, strain rbl2, stronger effect = lower value
# [88] = locus YOR270C, strain vph1, stronger effect = lower value
# [89] = locus YOR290C, strain snf2, stronger effect = lower value
# [90] = locus YPL051W, strain arl3, stronger effect = lower value
# [91] = locus YPL078C, strain atp4, stronger effect = lower value
# [92] = locus YPL106C, strain sse1, stronger effect = lower value
# [93] = locus YPL240C, strain hsp82, stronger effect = lower value
# [94] = locus YPL256C, strain CLN2, stronger effect = lower value
compound,measurement,setting,value
O=c1cc(-c2ccccc2)oc2cc(O)c(O)cc12,normalized growth,[1],0.934
same,normalized growth,[2],0.895 (active)
same,normalized growth,[3],0.949
same,normalized growth,[4],0.946
same,normalized growth,[5],0.894 (active)
same,normalized growth,[6],0.973
same,normalized growth,[7],0.974
same,normalized growth,[8],0.948
same,normalized growth,[9],0.945
same,normalized growth,[10],0.943
same,normalized growth,[11],0.948
same,normalized growth,[12],0.979
same,normalized growth,[13],0.982
same,normalized growth,[14],0.993
same,normalized growth,[15],0.977
same,normalized growth,[16],0.986
same,normalized growth,[17],0.981
same,normalized growth,[18],0.819 (active)
same,normalized growth,[19],0.856
same,normalized growth,[20],0.972
same,normalized growth,"locus YDR195W, strain ref2",1
same,normalized growth,[21],0.952
same,normalized growth,[22],0.96
same,normalized growth,[23],0.979
same,normalized growth,[24],0.979
same,normalized growth,[25],0.964
same,normalized growth,[26],0.967
same,normalized growth,[27],0.964
same,normalized growth,[28],0.946
same,normalized growth,[29],0.99
same,normalized growth,[30],0.951
same,normalized growth,[31],0.971
same,normalized growth,[32],0.914
same,normalized growth,[33],0.949
same,normalized growth,[34],0.933
same,normalized growth,[35],0.973
same,normalized growth,[36],0.943
same,normalized growth,[37],0.939
same,normalized growth,[38],0.856
same,normalized growth,[39],0.945
same,normalized growth,[40],0.981
same,normalized growth,[41],0.972
same,normalized growth,[42],0.941
same,normalized growth,[43],1
same,normalized growth,[44],0.972
same,normalized growth,[45],0.999
same,normalized growth,[46],0.985
same,normalized growth,[47],0.912
same,normalized growth,[48],0.994
same,normalized growth,[49],0.912 (active)
same,normalized growth,[50],0.876 (active)
same,normalized growth,[51],0.946
same,normalized growth,[52],0.954
same,normalized growth,[53],0.97
same,normalized growth,[54],0.98
same,normalized growth,[55],0.983
same,normalized growth,[56],0.975
same,normalized growth,[57],1.01
same,normalized growth,[58],0.976
same,normalized growth,[59],0.975
same,normalized growth,[60],0.99
same,normalized growth,[61],0.949
same,normalized growth,[62],0.953
same,normalized growth,[63],0.791 (active)
same,normalized growth,[64],0.97
same,normalized growth,[65],0.936
same,normalized growth,[66],0.903
same,normalized growth,[67],0.935
same,normalized growth,[68],0.964
same,normalized growth,[69],0.951
same,normalized growth,[70],0.956
same,normalized growth,[71],1.02
same,normalized growth,[72],0.972
same,normalized growth,[73],0.955
same,normalized growth,[74],0.958
same,normalized growth,[75],0.995
same,normalized growth,[76],0.951
same,normalized growth,[77],0.851 (active)
same,normalized growth,[78],1.02
same,normalized growth,[79],0.992
same,normalized growth,[80],0.987
same,normalized growth,[81],0.991
same,normalized growth,[82],0.979
same,normalized growth,[83],0.976
same,normalized growth,[84],0.961
same,normalized growth,[85],0.826 (active)
same,normalized growth,[86],0.996
same,normalized growth,[87],0.95
same,normalized growth,[88],0.773 (active)
same,normalized growth,[89],0.939
same,normalized growth,[90],0.943
same,normalized growth,[91],0.986
same,normalized growth,[92],0.855
same,normalized growth,[93],0.949
same,normalized growth,[94],0.955
O=c1cc(-c2ccc(O)cc2)oc2cc(O)cc(O)c12,normalized growth,[1],0.995
same,normalized growth,[2],0.978
same,normalized growth,[3],0.99
same,normalized growth,"locus YAL040C, strain CLN3, stronger effect = lower value",0.976
same,normalized growth,[4],1
same,normalized growth,[5],1.01
same,normalized growth,[6],0.993
same,normalized growth,[7],0.997
same,normalized growth,[8],1
same,normalized growth,[9],0.994
same,normalized growth,[10],0.999
same,normalized growth,[11],0.998
same,normalized growth,[12],1.01
same,normalized growth,[13],0.989
same,normalized growth,[14],0.987
same,normalized growth,[15],0.995
same,normalized growth,[16],0.99
same,normalized growth,[17],0.981
same,normalized growth,[18],0.966
same,normalized growth,[19],1.04
same,normalized growth,[20],0.975
same,normalized growth,"locus YDR195W, strain ref2",0.955
same,normalized growth,[21],0.993
same,normalized growth,[22],0.98
same,normalized growth,[23],0.996
same,normalized growth,"locus YDR363W, strain ESC2, stronger effect = lower value",0.998
same,normalized growth,[24],0.922
same,normalized growth,[25],0.997
same,normalized growth,[26],0.981
same,normalized growth,[27],0.985
same,normalized growth,"locus YER002W, strain NOP16, stronger effect = lower value",0.987
same,normalized growth,[28],0.986
same,normalized growth,[29],0.98
same,normalized growth,[30],0.989
same,normalized growth,[31],0.975
same,normalized growth,[32],0.966
same,normalized growth,[33],0.974
same,normalized growth,[34],1
same,normalized growth,[35],0.989
same,normalized growth,[36],1
same,normalized growth,[37],0.973
same,normalized growth,"locus YGR229C, strain SMI1, stronger effect = lower value",1.01
same,normalized growth,[38],1.01
same,normalized growth,[39],0.997
same,normalized growth,[40],1.02
same,normalized growth,[41],0.996
same,normalized growth,[42],0.98
same,normalized growth,[43],0.988
same,normalized growth,[44],0.996
same,normalized growth,[45],1.02
same,normalized growth,[46],0.978
same,normalized growth,[47],0.995
same,normalized growth,[48],0.977
same,normalized growth,[49],1.03
same,normalized growth,[50],1.01
same,normalized growth,[51],0.998
same,normalized growth,[52],0.954
same,normalized growth,[53],1.01
same,normalized growth,[54],0.972
same,normalized growth,[55],0.985
same,normalized growth,[56],1.03
same,normalized growth,[57],0.993
same,normalized growth,[58],0.997
same,normalized growth,[59],0.998
same,normalized growth,[60],0.95
same,normalized growth,[61],0.992
same,normalized growth,[62],1
same,normalized growth,[63],1.05
same,normalized growth,[64],1.01
same,normalized growth,[65],0.993
same,normalized growth,[66],0.918
same,normalized growth,[67],0.981
same,normalized growth,[68],0.98
same,normalized growth,[69],0.984
same,normalized growth,[70],0.97
same,normalized growth,[71],0.973
same,normalized growth,[72],0.989
same,normalized growth,[73],1.03
same,normalized growth,[74],0.996
same,normalized growth,[75],0.993
same,normalized growth,"locus YNL175C, strain NOP13, stronger effect = lower value",1.01
same,normalized growth,[76],0.943
same,normalized growth,"locus YNL197C, strain WHI3, stronger effect = lower value",0.981
same,normalized growth,[77],0.998
same,normalized growth,"locus YNL224C, strain SQS1, stronger effect = lower value",0.982
same,normalized growth,[78],0.989
same,normalized growth,[79],0.977
same,normalized growth,[80],0.989
same,normalized growth,[81],1
same,normalized growth,[82],1
same,normalized growth,[83],0.986
same,normalized growth,"locus YOR083W, strain WHI5 (second series), stronger effect = lower value",0.954
same,normalized growth,[84],1.02
same,normalized growth,[85],0.999
same,normalized growth,[86],1.02
same,normalized growth,[87],0.998
same,normalized growth,[88],0.988
same,normalized growth,[89],0.96
same,normalized growth,[90],0.999
same,normalized growth,[91],1
same,normalized growth,[92],0.955
same,normalized growth,[93],0.995
same,normalized growth,[94],1.01
